Measured values from PubChem BioAssay (NCATS).
Inconclusive results are not listed. A call without a number means that no potency is given here. Activity calls are given as the source filed them. Calls follow the shape of the dose curve; as a rule, active = well fitted cell-killing curve with a large enough effect; inconclusive = small, poorly fitted or top-dose-only effect; inactive = flat fitted curve, though single readings scatter.

experiment: Cell Viability - LYMP2-024 (AID 988); details: LYMP2-024 lymphoblastoid cell viability; series mostly up to 92.2 µM; also: nearly all actives have a fitted effect of over 60% in size
Description: NIH Chemical Genomics Center [NCGC]
NIH Molecular Libraries Screening Centers Network [MLSCN]
National Institutes of Environmental Health Sciences [NIEHS]
National Toxicology Program [NTP]
We have developed a 1536-well cell-based assay for quantitative high throughput screening (qHTS) against a number of cell lines to determine in vitro cytotoxicity of small molecules. This particular assay uses a human lymphoblastoid cell line (LYMP2-024) purchased from Coriell Institute for Medical Research.
NCGC Assay Protocol Summary:
The CellTiter-Glo luminescent cell viability assay (Promega) is a homogeneous method to measure the number of viable cells in culture. The end point readout of this assay is based on quantitation of intracellular ATP, an indicator of metabolic activity, using the luciferase reaction. Luciferase catalyzes the oxidation of beetle Luciferin to oxyluciferin and light in the presence of ATP. The luminescent signal is proportional to amount of ATP present.
Using the CellTiter-Glo luminescent cell viability assay, the amount of cellular ATP was measured in the lymphoblastoid cell line with complete culture medium following compound treatment for 24 hours. The assay was performed in opaque white Kalypsys 1536-well plates. In the screen, tetraoctylammonium bromide was used as positive control. Library compounds were measured for their ability to cause acute toxicity in the cell line, as reflected by a decrease in intracellular ATP levels, in a concentration-dependent manner. […] AC50 values were determined from concentration-response data modeled with the standard Hill equation.
qHTS protocol for CellTiter Glo lymphoblastoid cellular assay
[Step] [Parameter] [Value] [Description]
1. Reagent; 5 uL; 2500 lymphoblastoid cells/well
2. Time; 5 hr; 37 C incubation
4. Controls; 23 nL; Tetraoctylammonium bromide 6.4pM to 92 uM
5. Time; 24 hr; 37 C incubation
6. Reagent; 5 uL; CellTiter Glo reagent
7. Time; 30 min; Room Temperature
8. Detection; Luminescence; Viewlux plate reader
Keywords: cell viability, cytotoxicity, lymphoblastoid cell line, luminescence, NTPHTS, NTPHTS_NCGC, NIEHS, DSSTox, MLSMR, MLSCN, NIH Roadmap, qHTS, NCGC
Potency is read from the fitted curve at half-maximal effect.

Row | SMILES | Potency
1 | NC(=O)NC(N)=O | inactive
2 | CC/C(C)=N/O | inactive
3 | FC(F)(F)c1cccc(Cl)c1 | inactive
4 | C[C@@H]1O[C@@H](O[C@@H]2[C@@H](O)[C@H](OCCc3ccc(O)c(O)c3)O[C@H](CO[C@@H]3O[C@H](CO)[C@@H](O)[C@H](O)[C@H]3O)[C@H]2OC(=O)/C=C/c2ccc(O)c(O)c2)[C@H](O)[C@H](O)[C@H]1O | inactive
5 | OC/C(Br)=C(\Br)CO | inactive
6 | C1COC1 | inactive
7 | c1ccc2[nH]cnc2c1 | inactive
8 | Cc1ccccc1Br | inactive
9 | Cc1ccc(Cl)cc1 | inactive
10 | COC(=O)CCCC(=O)OC | inactive
11 | CCCCC(CC)CNCC(CC)CCCC (stereo not given) | inactive
12 | O=C(O)c1ccc(C(=O)O)cc1 | inactive
13 | O=C(O[C@@H](C(=O)O)[C@@H](OC(=O)c1ccccc1)C(=O)O)c1ccccc1 | inactive
14 | CCCC(C)CO (stereo not given) | inactive
15 | Cc1cccc(C)c1 | inactive
16 | O=C(O)c1c(Cl)cccc1Cl | inactive
17 | O=Cc1cccc(Br)c1 | inactive
18 | O=[N+]([O-])c1cccc(Cl)c1 | inactive
19 | BrC/C=C/CBr | inactive
20 | Oc1cccc(Nc2ccccc2)c1 | inactive

Row | SMILES | Potency
21 | CCCCCNCCCCC | inactive
22 | CCN(CC)c1cccc(O)c1 | inactive
23 | Cc1cccc(C)c1O | inactive
24 | O=C(O)c1ccccc1Cl | inactive
25 | O=C(O)c1ccc(Cl)cc1Cl | inactive
26 | CC(C)c1ccccc1 | inactive
27 | ICCc1ccccc1 | inactive
28 | Nc1ccc(Cl)cc1[N+](=O)[O-] | inactive
29 | Cc1ccccc1C(=O)O | inactive
30 | NC(=S)NNC(N)=S | inactive
31 | C=C(C)C(=O)OC | inactive
32 | O=C(Cl)c1c(Cl)cccc1Cl | inactive
33 | CC(C)C(C)C | inactive
34 | CCC(O)C(C)(C)C (stereo not given) | inactive
35 | CCCCC/C=C/C=C/C=O | 50.1 µM (active)
36 | CN(C)CCCCl | inactive
37 | O=C1OC(=O)c2c(Cl)c(Cl)c(Cl)c(Cl)c21 | inactive
38 | COc1cccc2sc(N)nc12 | inactive
39 | O=[N+]([O-])c1cccc(C(F)(F)F)c1 | inactive
40 | Nc1cccc2c(=O)[nH][nH]c(=O)c12 | inactive
